# Source: the supplement of paper PMC6411743
# ± gives the standard deviation of the averaged measurements. Targets with the largest changes are over-represented here; the source holds about 6,200 in all.
# Key:
# Assay in all cases: NP40-soluble protein abundance relative to vehicle (solubility fold change) (ratio); higher = more soluble protein in presence of AMP-PNP
# [1] = target: T1, UniProt Q9BY77|Q9BY77-2
# T1 sequence (whole entry): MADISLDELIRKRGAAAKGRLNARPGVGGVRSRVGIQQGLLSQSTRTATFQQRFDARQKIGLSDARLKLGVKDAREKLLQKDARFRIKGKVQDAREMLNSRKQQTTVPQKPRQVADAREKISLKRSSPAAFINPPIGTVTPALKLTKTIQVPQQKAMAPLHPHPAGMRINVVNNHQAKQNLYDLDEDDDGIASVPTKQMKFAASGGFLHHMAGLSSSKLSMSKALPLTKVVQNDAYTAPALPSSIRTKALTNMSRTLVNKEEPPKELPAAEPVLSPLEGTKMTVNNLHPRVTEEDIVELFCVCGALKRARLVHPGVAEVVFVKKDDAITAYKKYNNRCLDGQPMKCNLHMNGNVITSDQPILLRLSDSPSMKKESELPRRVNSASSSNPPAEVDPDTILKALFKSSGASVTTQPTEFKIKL
# How it was run: (§1)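 Data come from three independent experiments in which Dounce-homogenised Jurkat crude lysate was treated at eight concentrations from 0.1 to 10 mM. Treatment ran 10 min at room temperature and then 3 min at 37 °C, after which 0.8% NP40 and benzonase were added for 60 min at 4 °C before ultracentrifugation. The supernatant underwent TMT labelling and LC-MS/MS, and vsn-normalised intensities were expressed as fold change against the detergent-processed vehicle in each replicate.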
# [2] = target: T2, UniProt Q9H9J4|Q9H9J4-2
# T2 sequence (whole entry): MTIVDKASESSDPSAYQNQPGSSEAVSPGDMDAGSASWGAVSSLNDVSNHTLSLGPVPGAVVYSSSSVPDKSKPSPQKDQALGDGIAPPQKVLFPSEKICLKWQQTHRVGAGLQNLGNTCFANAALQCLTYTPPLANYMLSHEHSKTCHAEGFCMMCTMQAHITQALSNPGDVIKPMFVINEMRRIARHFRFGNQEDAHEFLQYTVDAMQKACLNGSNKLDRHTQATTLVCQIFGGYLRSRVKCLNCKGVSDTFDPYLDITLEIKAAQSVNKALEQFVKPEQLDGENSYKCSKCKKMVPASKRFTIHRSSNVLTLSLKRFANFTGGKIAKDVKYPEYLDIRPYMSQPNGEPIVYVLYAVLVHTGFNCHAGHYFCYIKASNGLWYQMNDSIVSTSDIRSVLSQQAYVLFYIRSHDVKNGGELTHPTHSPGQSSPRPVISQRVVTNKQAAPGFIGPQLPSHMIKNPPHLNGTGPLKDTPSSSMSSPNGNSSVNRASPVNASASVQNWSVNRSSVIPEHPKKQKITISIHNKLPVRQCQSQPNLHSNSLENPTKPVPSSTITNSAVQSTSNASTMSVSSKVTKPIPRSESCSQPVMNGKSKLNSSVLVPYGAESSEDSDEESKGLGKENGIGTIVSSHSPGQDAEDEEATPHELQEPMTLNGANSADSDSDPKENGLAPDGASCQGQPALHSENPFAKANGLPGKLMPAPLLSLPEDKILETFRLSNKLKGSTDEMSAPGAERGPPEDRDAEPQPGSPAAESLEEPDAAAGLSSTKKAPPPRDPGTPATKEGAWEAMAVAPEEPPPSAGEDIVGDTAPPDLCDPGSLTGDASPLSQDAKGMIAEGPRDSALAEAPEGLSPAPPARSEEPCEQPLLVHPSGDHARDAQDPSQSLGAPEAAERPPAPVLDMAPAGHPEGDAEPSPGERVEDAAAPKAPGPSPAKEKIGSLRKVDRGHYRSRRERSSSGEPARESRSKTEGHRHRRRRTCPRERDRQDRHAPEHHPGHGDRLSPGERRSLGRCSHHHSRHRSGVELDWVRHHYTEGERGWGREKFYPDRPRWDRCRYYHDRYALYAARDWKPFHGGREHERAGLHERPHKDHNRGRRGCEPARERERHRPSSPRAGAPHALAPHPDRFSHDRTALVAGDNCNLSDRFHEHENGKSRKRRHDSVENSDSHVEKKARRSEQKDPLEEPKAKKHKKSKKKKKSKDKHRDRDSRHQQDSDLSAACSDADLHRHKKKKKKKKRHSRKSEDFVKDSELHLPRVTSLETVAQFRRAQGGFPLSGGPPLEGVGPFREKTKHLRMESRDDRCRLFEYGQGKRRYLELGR
# How it was run: as §1
# [3] = target: T3, UniProt Q9NPJ3
# T3 sequence (whole entry): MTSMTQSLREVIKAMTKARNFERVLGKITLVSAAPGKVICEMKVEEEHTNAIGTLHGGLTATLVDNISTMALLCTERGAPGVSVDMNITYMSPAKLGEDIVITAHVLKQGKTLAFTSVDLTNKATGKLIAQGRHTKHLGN
# How it was run: as §1
# [4] = target: T4, UniProt Q9NQ86-4|E9PBG3|Q9NQ86
# T4 sequence (whole entry): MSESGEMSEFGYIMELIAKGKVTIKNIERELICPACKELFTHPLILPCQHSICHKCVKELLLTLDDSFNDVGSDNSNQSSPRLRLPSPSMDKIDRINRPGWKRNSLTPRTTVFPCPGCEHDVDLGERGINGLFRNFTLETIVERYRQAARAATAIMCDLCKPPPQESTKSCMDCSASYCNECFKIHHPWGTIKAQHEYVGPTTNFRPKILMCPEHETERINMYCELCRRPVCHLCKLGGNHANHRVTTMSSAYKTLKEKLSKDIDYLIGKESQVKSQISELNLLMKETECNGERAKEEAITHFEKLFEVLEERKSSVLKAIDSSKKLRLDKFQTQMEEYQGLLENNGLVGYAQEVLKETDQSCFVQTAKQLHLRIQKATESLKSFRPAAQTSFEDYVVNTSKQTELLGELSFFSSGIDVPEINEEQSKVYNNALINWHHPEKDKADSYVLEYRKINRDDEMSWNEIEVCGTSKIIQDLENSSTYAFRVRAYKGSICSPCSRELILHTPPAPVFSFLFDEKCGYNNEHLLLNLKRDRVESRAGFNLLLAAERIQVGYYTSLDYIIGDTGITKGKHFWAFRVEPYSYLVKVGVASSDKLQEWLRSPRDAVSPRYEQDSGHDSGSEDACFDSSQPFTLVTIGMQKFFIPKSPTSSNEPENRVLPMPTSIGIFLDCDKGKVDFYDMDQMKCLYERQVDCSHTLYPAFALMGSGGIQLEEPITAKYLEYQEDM
# How it was run: as §1
# [5] = target: T5, UniProt Q9NUS5
# T5 sequence (whole entry): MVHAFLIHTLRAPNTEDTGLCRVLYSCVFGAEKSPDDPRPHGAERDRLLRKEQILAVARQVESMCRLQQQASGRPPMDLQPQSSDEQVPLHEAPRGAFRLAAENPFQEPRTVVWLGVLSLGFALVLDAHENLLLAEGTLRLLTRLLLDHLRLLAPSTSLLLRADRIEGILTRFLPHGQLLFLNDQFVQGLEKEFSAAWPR
# How it was run: as §1
# [6] = target: T6, UniProt Q9NVH6|Q9NVH6-7|Q9NVH6-8
# T6 sequence (whole entry): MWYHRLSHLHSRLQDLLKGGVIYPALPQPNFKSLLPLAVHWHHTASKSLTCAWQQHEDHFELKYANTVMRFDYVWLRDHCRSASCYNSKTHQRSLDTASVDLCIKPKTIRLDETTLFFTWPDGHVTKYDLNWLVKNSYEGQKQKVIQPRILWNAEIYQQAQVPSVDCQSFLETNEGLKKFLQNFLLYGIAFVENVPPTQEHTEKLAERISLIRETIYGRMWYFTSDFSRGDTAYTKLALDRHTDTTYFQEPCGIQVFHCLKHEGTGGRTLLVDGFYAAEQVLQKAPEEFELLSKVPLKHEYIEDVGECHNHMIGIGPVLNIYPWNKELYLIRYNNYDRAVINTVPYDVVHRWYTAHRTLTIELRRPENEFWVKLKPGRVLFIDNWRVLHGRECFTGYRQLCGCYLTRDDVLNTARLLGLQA
# How it was run: as §1
# [7] = target: T7, VRK1 (UniProt Q99986)
# T7 sequence (whole entry): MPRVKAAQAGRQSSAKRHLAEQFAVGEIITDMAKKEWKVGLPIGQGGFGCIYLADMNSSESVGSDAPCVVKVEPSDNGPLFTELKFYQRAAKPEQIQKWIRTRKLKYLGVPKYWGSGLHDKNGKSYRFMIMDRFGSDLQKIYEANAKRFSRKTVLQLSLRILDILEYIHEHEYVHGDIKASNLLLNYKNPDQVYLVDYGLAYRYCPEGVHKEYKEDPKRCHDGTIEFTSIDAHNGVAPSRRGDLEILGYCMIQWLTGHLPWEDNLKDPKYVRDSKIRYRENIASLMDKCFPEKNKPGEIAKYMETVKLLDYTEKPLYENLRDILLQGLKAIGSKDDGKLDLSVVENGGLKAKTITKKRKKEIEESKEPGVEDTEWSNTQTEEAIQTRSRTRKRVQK
# How it was run: as §1
smiles,measurement,setting,value
Nc1ncnc2c1ncn2[C@@H]1O[C@H](COP(=O)(O)OP(=O)(O)NP(=O)(O)O)[C@@H](O)[C@H]1O [adenylyl imidodiphosphate],NP40-soluble protein abundance,[1]; concentration: 6mM,1.17 ± 0.016
same,NP40-soluble protein abundance,[1]; concentration: 8mM,1.24 ± 0.028
same,NP40-soluble protein abundance,[1]; concentration: 10mM,1.37 ± 0.081
same,NP40-soluble protein abundance,[2]; concentration: 1mM,1.02 ± 0.026
same,NP40-soluble protein abundance,[2]; concentration: 2mM,1.03 ± 0.035
same,NP40-soluble protein abundance,[2]; concentration: 4mM,1.01 ± 0.035
same,NP40-soluble protein abundance,[2]; concentration: 6mM,0.993 ± 0.011
same,NP40-soluble protein abundance,[2]; concentration: 8mM,1.03 ± 0.03
same,NP40-soluble protein abundance,[2]; concentration: 10mM,1.04 ± 0.04
same,NP40-soluble protein abundance,[3]; concentration: 1mM,0.947 ± 0.014
same,NP40-soluble protein abundance,[3]; concentration: 2mM,0.9081 ± 0.0059
same,NP40-soluble protein abundance,[3]; concentration: 4mM,0.9 ± 0.028
same,NP40-soluble protein abundance,[3]; concentration: 6mM,0.974 ± 0.062
same,NP40-soluble protein abundance,[3]; concentration: 8mM,0.976 ± 0.032
same,NP40-soluble protein abundance,[3]; concentration: 10mM,0.948 ± 0.076
same,NP40-soluble protein abundance,[4]; concentration: 1mM,0.952 ± 0.04
same,NP40-soluble protein abundance,[4]; concentration: 2mM,0.976 ± 0.047
same,NP40-soluble protein abundance,[4]; concentration: 4mM,0.994 ± 0.042
same,NP40-soluble protein abundance,[4]; concentration: 6mM,0.998 ± 0.017
same,NP40-soluble protein abundance,[4]; concentration: 8mM,1 ± 0.044
same,NP40-soluble protein abundance,[4]; concentration: 10mM,1.01 ± 0.023
same,NP40-soluble protein abundance,[5]; concentration: 1mM,0.96 ± 0.016
same,NP40-soluble protein abundance,[5]; concentration: 2mM,0.936 ± 0.051
same,NP40-soluble protein abundance,[5]; concentration: 4mM,0.963 ± 0.02
same,NP40-soluble protein abundance,[5]; concentration: 6mM,0.948 ± 0.012
same,NP40-soluble protein abundance,[5]; concentration: 8mM,0.938 ± 0.038
same,NP40-soluble protein abundance,[5]; concentration: 10mM,0.936 ± 0.041
same,NP40-soluble protein abundance,[6]; concentration: 1mM,0.969 ± 0.051
same,NP40-soluble protein abundance,[6]; concentration: 2mM,0.9817 ± 0.0096
same,NP40-soluble protein abundance,[6]; concentration: 4mM,0.984 ± 0.06
same,NP40-soluble protein abundance,[6]; concentration: 6mM,0.972 ± 0.065
same,NP40-soluble protein abundance,[6]; concentration: 8mM,0.985 ± 0.018
same,NP40-soluble protein abundance,[6]; concentration: 10mM,0.969 ± 0.046
same,NP40-soluble protein abundance,[7]; concentration: 1mM,1.08 ± 0.036
same,NP40-soluble protein abundance,[7]; concentration: 2mM,1.1 ± 0.078
same,NP40-soluble protein abundance,[7]; concentration: 4mM,1.22 ± 0.03
same,NP40-soluble protein abundance,[7]; concentration: 6mM,1.43 ± 0.061
same,NP40-soluble protein abundance,[7]; concentration: 8mM,1.51 ± 0.11
same,NP40-soluble protein abundance,[7]; concentration: 10mM,1.56 ± 0.1
